Among all 5,500 compounds or so, about 2,000 (36%) were called active. About 18% were inconclusive and are not listed. Rule as the data show it: active = normalized growth mostly below about 0.91 (no sharp cut-off); inconclusive = no clear call, values can overlap the other calls; inactive = mostly above about 0.92. The list shows a part of the results.
Test: chemical genetic growth profiling, strain panel (AID 1159580);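 also: tested at 20 µM; growth read once vehicle control cultures reached saturation at 30 °C; 1 = growth at the plate median or of vehicle wells; lower values mean less growth of the strain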
Settings: S. cerevisiae deletion strains, growth OD

Measured: normalized growth

C=CCc1ccccc1OCC(O)CN[C@]1(C)CCC[C@H](C(C)(C)NC(=O)CBr)C1 (some centres not stated)
inactive: locus YAL040C, strain CLN3, stronger effect = lower value 1.01 | locus YER002W, strain NOP16, stronger effect = lower value 1.02 | locus YGR229C, strain SMI1, stronger effect = lower value 1.01 | locus YNL175C, strain NOP13, stronger effect = lower value 1.08 | locus YNL197C, strain WHI3, stronger effect = lower value 1.03 | locus YNL224C, strain SQS1, stronger effect = lower value 1.02 | locus YOR083W, strain WHI5 (second series), stronger effect = lower value 1.09

Reference: PubChem BioAssay AID1159580 (chemical genetic matrix, 2015)
